The term AC50 denotes the concentration giving half of the maximal activity seen.

Results on 40 compounds are retold here after PubChem BioAssay (EPA / NIEHS).

Records with an inconclusive call do not appear. Calls of active or inactive are those of the source. The calls were made as follows: active = hit-call score of the fitted dose curve at least 0.9, where 1 is the maximum; inconclusive = response in the unintended direction; inactive = score below 0.9.

rat Monoamine Oxidase, MAO-B, Peripheral (MAOBP), Maob (gene 25750), sequence (P19643 whole entry, looked up): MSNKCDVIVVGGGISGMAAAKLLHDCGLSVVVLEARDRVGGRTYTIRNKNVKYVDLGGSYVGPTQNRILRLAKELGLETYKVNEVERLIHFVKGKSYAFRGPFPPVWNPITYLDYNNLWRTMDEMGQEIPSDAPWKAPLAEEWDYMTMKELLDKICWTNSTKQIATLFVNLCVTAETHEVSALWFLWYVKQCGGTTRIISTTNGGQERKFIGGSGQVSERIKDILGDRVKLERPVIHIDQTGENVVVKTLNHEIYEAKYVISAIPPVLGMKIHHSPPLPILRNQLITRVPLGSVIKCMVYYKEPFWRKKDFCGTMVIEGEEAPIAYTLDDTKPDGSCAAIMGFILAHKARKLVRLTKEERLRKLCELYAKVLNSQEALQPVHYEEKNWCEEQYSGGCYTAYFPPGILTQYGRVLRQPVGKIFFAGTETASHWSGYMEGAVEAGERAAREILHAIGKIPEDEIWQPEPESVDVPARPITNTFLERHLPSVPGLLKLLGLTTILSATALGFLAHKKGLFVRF

The assay concerns the target rat Monoamine Oxidase, MAO-B, Peripheral (MAOBP), Maob (gene 25750) (UniProt P19643). Kind of assay: NVS_ENZ_rMAOBP: NovaScreen (NVS) Enzymatic Assay for rat Monoamine Oxidase, MAO-B, Peripheral (MAOBP) (AID 2283242). As to the method:
NVS_ENZ_rMAOBP is a biochemical, single-readout assay that uses extracted gene-proteins from Rat brain in a tissue-based cell-free assay. Measurements were taken 1.17 hours after chemical dosing in a 96-well plate.NVS_ENZ_rMAOBP is one of one assay component(s) measured or calculated from the NVS_ENZ_rMAOBP assay. It is designed to make measurements of enzyme activity, a form of enzyme reporter, as detected with scintillation counting signals by Lysate-based radiodetection technology.Data from the assay component NVS_ENZ_rMAOBP was analyzed into 1 assay endpoint. This assay endpoint, NVS_ENZ_rMAOBP, was analyzed in the positive analysis fitting direction relative to DMSO as the negative control and baseline of activity. Using a type of enzyme reporter, loss-of-signal activity can be used to understand changes in the enzymatic activity as they relate to the gene Maob. Furthermore, this assay endpoint can be referred to as a primary readout, because this assay has produced multiple assay endpoints where this one serves a enzymatic activity function. To generalize the intended target to other relatable targets, this assay endpoint is annotated to the oxidoreductase intended target family, where the subfamily is monoamine oxidase.
Binding assays used specific radioligands (tritiated, iodinated) with non-radioactive competitive displacement ligands in agonist or antagonist protocols (as indicated) and various reference compounds and inhibitors to titrate specific binding to receptors and transporters. Most enzyme assays (CYPs, kinases, phosphatases, proteases, HDACs) used recombinant protein and specific substrates (fluorescence mostly, some colorimetric and radioactive) and inhibitors, followed by a biochemical separation of substrate and product. All assays for the biochemical HTS were initially run in duplicate at a single concentration (10 uM for CYP450 assays and 25 uM for all others). Assay-chemical combinations meeting a pre-defined threshold (e.g., 30% inhibition and other criteria defined below) were then run in singleton concentration-response format with maximum concentration of 20 uM for CYPs and 50 uM for all others. Each assay was run with positive and negative controls, and concurrent controls on every plate. The follow-up (secondary) screen tested active chemical-pairs in concentration series, as well as a few additional assays not tested in the primary screen, some selected negative inactives, and several cases re-run in the concentration series for confirmatory purposes.
As to `CN(C)C(=O)NC1(c2ccccc2)CCN(CCC[C@]2(c3ccc(Cl)c(Cl)c3)CCCN(C(=O)c3ccccc3)C2)CC1`, the call was inactive.
Take `COc1ccc2cc(S(=O)(=O)N[C@H](CC(=O)N[C@H](Cc3ccc(CN4[C@H](C)CCC[C@@H]4C)cc3)C(=O)N(C)C(C)C)c3ccc4c(c3)OCO4)ccc2c1`: the call was inactive.
Turning to `O=C1c2ccccc2C(=O)N1CCc1noc(-c2ccc(CN3CCCCCC3)s2)n1`, the AC50 was 11.4 µM (active).
`NC(=Nc1ccccc1)Nc1ccccc1`: the compound was called inactive.
`C=CCCCCCCCCCCCC`: the compound was classed as inactive.
The same measure, in the same setting: the same measure for `CCc1cc(SCc2sc(-c3ccc(C(F)(F)F)cc3)nc2CN2CCN(c3ccc(OC)cc3)CC2)ccc1OCC(=O)O`: “inactive”.
As to `COc1cccc(-c2ccc(/C=C\CN3CCCCCC3)cc2Cl)c1`, the AC50 is 11.6 µM (active).
In the case of `CC=Cc1ccc(O)c(OC)c1`, the compound was classed as inactive.
As to `O=c1[nH]sc2ccccc12`, the AC50 is 19.2 µM (active).
Consider `CCCCCCC(C=O)=Cc1ccccc1`, for which the result was inactive.
Same read-out and setting: then `COc1cc(C(=O)NC2CCN(C)CC2)ccc1Nc1ncc2c(n1)N(C1CCCC1)CC(F)(F)C(=O)N2C`, with “inactive”.
Turning to `CN(C)c1ccc(N=NS(=O)(=O)O)cc1`, the AC50 was 23.8 µM (active).
Take `NCCO`: the compound was called inactive.
As for `O=C1NS(=O)(=O)c2ccccc21`, the result was inactive.
For the compound `Cc1[nH]cnc1C[C@H]1CCc2c(C)c3ccccc3n2C1=O`, the AC50 is 22.2 µM (active).
In the case of `O=[N+]([O-])c1ccc(O)cc1`, the AC50 is 39.1 µM (active).
For `CC1=C(/C=C/C(C)=C/C=C/C(C)=C/C(=O)O)C(C)(C)CCC1`, the result was inactive.
On to `NCc1cccc(C2CCN(C(=O)c3ccc(C#Cc4ccccc4F)o3)CC2)c1`, for which the AC50 was 38 µM (active).
Consider `CCCC[C@H]1CN(CC2CCOCC2)C(=O)OC12CCN(C1(C)CCN(C(=O)c3c(C)ncnc3C)CC1)CC2`, for which the call was inactive.
Still for that read-out and setting: then `CCCCN1C(=O)[C@@H]([C@H](O)C2CCCCC2)NC(=O)C12CCN(Cc1ccc(Oc3ccc(C(=O)O)cc3)cc1)CC2`, with “inactive”.
Regarding `CCN(CC)CCOc1ccc(C(=C(Cl)c2ccccc2)c2ccccc2)cc1`, the AC50 is 3.9 µM (active).
For `O=c1c(-c2ccc(O)cc2)coc2cc(O)ccc12`, the compound was classed as inactive.
On the same count and under the same terms, the same measure for `CS(=O)(=O)OCCCCOS(C)(=O)=O`: “inactive”; for `S=C([S-])NCCNC(=S)[S-].[Mn+2]`: “inactive”.
As to `O=C(NS(=O)(=O)/C=C/c1cccs1)c1ccc(F)cc1Br`, the call was inactive.
`Oc1ccc2ccccc2c1`: the concentration at half-maximal activity (AC50) was 13.3 µM (active).
The same measure, in the same setting: the same measure for `COc1ccc(OC(F)(F)F)cc1CN[C@H]1CCCN[C@H]1c1ccccc1`: 36.5 µM (active).
The same measure, in the same setting: the same measure for `CN(C)c1ccc(C(=C2C=CC(=[N+](C)C)C=C2)c2ccc(N(C)C)cc2)cc1`: 25 µM (active).
Take `NC(=O)c1nc(-c2cccc(-c3cc(F)ccc3OCC(F)(F)C(F)(F)F)c2)n[nH]1`: the compound was called inactive.
`CC(N)=O`: the compound was called inactive.
With `O=C(c1ccccc1)C1CCCCC1`, the result was inactive.
Take `Cc1occc1C(=O)Nc1ccc(C(=O)N2CCC(F)(F)/C(=C\C(=O)N3CCC(N4CCCCC4)CC3)c3ccccc32)cc1`: the concentration at half-maximal activity (AC50) is 9.05 µM (active).
Still for that read-out and setting: then `O=c1ccc2ccccc2o1`, with 13.5 µM (active).
Take `CNS(=O)(=O)c1cc(C(=O)N2CCC(CCN3C4CCC3CC(n3c(C)nc5ccccc53)C4)(c3cccc(F)c3)CC2)c(Cl)cc1F` (stereo not given): the compound was called inactive.
With `N=C(N)c1ccc(OCCCCCOc2ccc(C(=N)N)cc2)cc1`, the AC50 is 0.905 µM (active).
With `COc1ccc(S(=O)(=O)N2C(=O)[C@@](c3ccccc3OC)(N3C[C@H](O)C[C@H]3C(=O)N(C)C)c3cc(Cl)ccc32)c(OC)c1`, the compound was classed as inactive.
Same read-out and setting: the same measure for `CCN(Cc1cccnc1)C(=O)c1cccc(Cl)c1[C@]1(C)C(=O)N(Cc2ccc(OC)cc2OC)c2ccc(Cl)cc21`: “inactive”.
Regarding `O=C(c1ccc(OCCN2CCCCC2)cc1)c1c(-c2ccc(O)cc2)sc2cc(O)ccc12`, the half-maximal activity concentration (AC50) was 10.8 µM (active).
As for `Cc1nccn1-c1ccc(Sc2cccc(C3(C(N)=O)CCOCC3)c2)cc1`, the compound was classed as inactive.
Still for that read-out and setting: the same measure for `Cc1oc(-c2ccccc2)nc1CCOc1ccc(C[C@H](Nc2ccccc2C(=O)c2ccccc2)C(=O)O)cc1`: “inactive”.
